The supplement of paper PMC6555819

Key:
Test in all cases: PBM binding z-score (relative to random genomic background probes); higher = stronger binding; sequences stand for … in GC…GCGATTGACAGCGTAGAATGAAGG
[1] = test system: LXRa homodimer (NR concentration 270 nM)
How it was run: (§1)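 Probes were double-stranded and carried 34-nt variable regions with direct-repeat seeds, single-nucleotide variants, half-site ablations and random human genomic background sequences, printed on custom Agilent 4×180K protein-binding microarrays. Arrays were incubated 1 h with ligand-free nuclear receptor dimers in PBS pH 7.4, 2% milk, 0.02% Triton X-100, 1 mM DTT, 0.2 mg/mL BSA and 0.4 mg/ml salmon testes DNA. Antibodies against each partner (one per run) detected binding, and scanned fluorescence was regression-normalized. Binding z-scores use the random background probes as reference.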

[2] = test system: LXRb homodimer (NR concentration 270 nM)
How it was run: as §1

[3] = test system: PPARg:RXRa 270nM:90nM, anti-RXR (NR concentration 270 nM, RXRa partner concentration 90 nM)
How it was run: as §1

[4] = test system: PPARg:RXRa 30nM:10nM, anti-RXR (NR concentration 30 nM, RXRa partner concentration 10 nM)
How it was run: as §1

[5] = test system: PPARg:RXRa 90nM:30nM, anti-RXR (NR concentration 90 nM, RXRa partner concentration 30 nM)
How it was run: as §1

[6] = test system: PPARg:RXRa DBDmut IVT, anti-RXR (DBD mutation: RXRa K156A/R161A, NR concentration 270 nM, RXRa partner concentration 90 nM)
How it was run: as §1

[7] = test system: PPARg:RXRa IVT, anti-PPARg (NR concentration 270 nM, RXRa partner concentration 90 nM)
How it was run: as §1

[8] = test system: PPARg DBDmut:RXRa IVT, anti-PPARg (DBD mutation: PPARg1 K132A/R137A, NR concentration 270 nM, RXRa partner concentration 90 nM)
How it was run: as §1

[9] = test system: PPARg DBDmut IVT, anti-PPARg (DBD mutation: PPARg1 K132A/R137A, NR concentration 270 nM)
How it was run: as §1

[10] = test system: PPARg homodimer (NR concentration 180 nM)
How it was run: as §1

[11] = test system: PXR homodimer (NR concentration 270 nM)
How it was run: as §1

[12] = test system: RARa homodimer (NR concentration 270 nM)
How it was run: as §1

[13] = test system: RARb homodimer (NR concentration 270 nM)
How it was run: as §1

[14] = test system: RARb:RXRa (NR concentration 270 nM, RXRa partner concentration 90 nM)
How it was run: as §1

[15] = test system: PPARg:RXRa (NR concentration 180 nM, RXRa partner concentration 90 nM)
How it was run: as §1

[16] = test system: PXR:RXRa (NR concentration 270 nM, RXRa partner concentration 90 nM)
How it was run: as §1

[17] = test system: RARa:RXR (NR concentration 270 nM, RXRa partner concentration 90 nM)
How it was run: as §1

Row | Sequence | PBM binding z-score [1] | PBM binding z-score [2] | PBM binding z-score [3] | PBM binding z-score [4] | PBM binding z-score [5] | PBM binding z-score [6] | PBM binding z-score [7] | PBM binding z-score [8] | PBM binding z-score [9] | PBM binding z-score [10] | PBM binding z-score [11] | PBM binding z-score [12] | PBM binding z-score [13] | PBM binding z-score [14] | PBM binding z-score [15] | PBM binding z-score [16] | PBM binding z-score [17]
1 | ACTCGGAGGTCAAAGGTCAGAGCTACGCCAGTGA | 5.1 | 2.98 | 9.47 | 9.38 | 10.2 | 4.46 | 6.2 | 2.13 | 2.31 | 6.27 | 1.87 | 3.86 | 5.48 |  |  |  | 
2 | TATACGGGGTCAAAGGCCAGAGTACGAATGTCGA | 4.73 | 5.42 | 9.09 | 7.56 | 9.05 | 4.38 | 6.45 | 4.68 | 3.02 | 3.58 | 1.98 | 1.66 | 4.34 | 5.29 |  |  | 
3 | CAAACGAGGTCAAAGGTCAAAGTCGAGCCAACCA | 7.06 | 4.76 | 11.2 | 13.8 | 13.8 | 7.13 | 8.38 | 5.96 | 5.7 | 7.87 | 5.27 | 6.67 | 5.59 |  | 13.9 |  | 
4 | CGTACAAGGTCAAAGGTCAGTGAAGAGATGACGG | 3.43 | 2.4 | 10.1 | 11.2 | 11.9 | 5.32 | 7.09 | 2.61 | 3.6 | 5.49 | 2.17 | 4.68 | 5.35 | 5.95 |  | 7.22 | 9.15
5 | ATCGAAAGGTCATGAGGTGAGTATACAGAAAGGC | 4.02 | 2.52 | 7.95 | 5.41 | 7.18 | 4.25 | 5.59 | 2.8 | 3 | 4.69 | 0.933 | 3.7 | 5.04 |  | 9.07 | 5.71 | 
6 | CGTCAAAGTTCAACTAAGGTCACGTAAAGCACGC | 8.57 | 2.98 | 6.88 | 3.49 | 5.51 | 1.14 | 3.7 | 0.74 | 1.77 | 6.25 | 12.2 | 3.25 | 6.11 |  | 6.26 |  | 
7 | GCTTAGGGGTCAAAGGTTATAGCATGAATAGAAT | 1.95 | 2.82 | 9.66 | 9.13 | 10.2 | 5.79 | 6.52 | 3.02 | 2.44 | 2.86 | 1.2 | 1.8 | 4.64 |  | 11.8 |  | 
8 | CAAACGAGGTCACCGGAAGGTCAAAGTCCGCATG | 6.35 | 2.17 | 8.2 | 5.78 | 7.55 | 6.23 | 7.57 | 4.42 | 0.844 | 6.98 | 6.23 | 2.61 | 6.03 |  | 9.26 |  | 
9 | CTACCAAGGTCAACAAGGTCGTTGATTACTATTC | 3.79 | 1.23 | 6.01 | 2.68 | 4.51 | 4.52 | 4.74 | 1.26 | 1.4 | 4.44 | 12.6 | 3.35 | 5.25 |  | 5.57 |  | 6.63
10 | CAAACGAGGTCACGAAAGGTCAAAGTCGAATGAC | 9.67 | 3.56 | 8.71 | 6.72 | 8.74 | 6.75 | 7.7 | 2.28 | 3.02 | 7.67 | 9.37 | 5.09 | 6.1 |  | 10.1 |  | 
11 | CAAACGAGGTCACAGAGGTCAAAGTCCGTGCGTA | 8.64 | 3.01 | 8.76 | 6.47 | 8.53 | 6.82 | 7.63 | 3.35 | 5.12 | 7.88 | 15.3 | 5.39 | 5.83 |  | 9.94 |  | 
12 | CAAACGAGGTCAAGAGGTCAAAGTCCGCTTCCCG | 7.48 | 2.92 | 7.84 | 5.59 | 7.61 | 6.04 | 7.14 | 1.86 | 1.69 | 5.31 | 6.05 | 2.73 | 6.42 |  | 9.67 |  | 8.32
13 | AGTCAAAGGTCATCTAGGTAACGTAAGATATGCT | 4.61 | 5.04 | 8.23 | 6.82 | 8.3 | 4.12 | 6.77 | 2.25 | 1.94 | 3.75 | 1.34 | 2.2 | 5.29 |  |  | 5.44 | 6.03
14 | TTACCAAGGTCAAAGGTCGTTGATGCACGCCTTG | 4.68 | 1.83 | 8.91 | 8.91 | 10.4 | 4.35 | 6.12 | 2.16 | 2.19 | 4.12 | 2.27 | 1.08 | 4.89 |  |  |  | 
15 | CCTTAGGGGTCACTCCAGGTTATAGCATCGGAGT | 3.9 | 1.26 | 7.74 | 4.31 | 6.51 | 3.7 | 5.37 | 2.85 | 0.901 | 3.42 | 0.789 | 1.3 | 4.71 | 5.36 | 7.77 |  | 
16 | ACTTAGGGGTCAACGAGGTTATAGCACGCGTATA | 2.91 | 2.35 | 8.62 | 6.08 | 8.5 | 5.4 | 5.93 | 2.39 | 2.86 | 3.01 | 9.1 | 2.38 | 5.02 |  | 9.33 |  | 
17 | CAAACAAGGTCAAAGGTCAAAGTCGAGCCAACCA | 6.4 | 4.04 | 11 | 13.5 | 13.5 | 6.43 | 7.85 | 4.28 | 4.16 | 7.37 | 4.12 | 6.18 | 5.66 |  | 13.5 |  | 
18 | TGTCAAAGGTCAAAGGTAACGTAAGTATCCACAC | 4.19 | 4.32 | 9.9 | 8.47 | 10.5 | 4.01 | 7.56 | 5.45 | 6.39 | 5.28 | 1.31 | 3.71 | 5.11 |  |  |  | 
19 | GCTTACGGGTCAAAGGTCATAGCATGAATAGAAT | 4.02 | 1.77 | 10.4 | 12.9 | 12.5 | 5.72 | 7.02 | 2.05 | 1.67 | 4.66 | 1.47 | 2.21 | 5.12 |  |  |  | 
